By AC50 is commonly meant the concentration giving half of the maximal activity seen.

This note sets out measurements from PubChem BioAssay (EPA / NIEHS).

For assay [1], the target named is human Peroxisome Proliferator-activated Receptor alpha (PPARa), PPARA (gene 5465) (UniProt Q07869). Nature of the assay: ATG_PPARa_TRANS: Attagene TRANS-FACTORIAL HepG2 Assay for human Peroxisome Proliferator-activated Receptor alpha (PPARa) (AID 2283001).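 For AC50: potency for gain of reporter signal over DMSO so agonist or activator.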 The procedure, abridged:
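Transient HepG2 transfection, GAL4-UAS reporters, NR-Gal4 chimeras; 24 h compound exposure. Readout: reporter transcripts by RT-PCR, 6-FAM primer extension, HpaI digest, capillary electrophoresis. Positive direction vs DMSO baseline.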

Read-out in assay [2]: Intercellular Adhesion Molecule 1 (ICAM1), ICAM1 (gene 3383)
As to the kind of experiment: BSK_3C_ICAM1: BioMAP Diversity Plus: 3C Assay for Intercellular Adhesion Molecule 1 (ICAM1) Biomarker Activity (AID 2283003; active = hit-call score of the fitted dose curve at least 0.9, where 1 is the maximum; inactive = score below 0.9). As to conditions: primary human endothelial cells (HUVEC); actives raise or lower the signal. The procedure, abridged: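 Using DMSO as baseline, bidirectional curve fitting was applied to ICAM-1 ELISA signals from HUVEC in the 3C system, measured 24 h after compound addition.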

The nature of assay [3]: BSK_3C_Proliferation: Cell Proliferation Assessment in the BioMAP Diversity Plus: 3C Assay (AID 2283006; active = hit-call score of the fitted dose curve at least 0.9, where 1 is the maximum; inactive = score below 0.9;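 for AC50: potency may reflect either rise or fall in cell number versus DMSO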). The settings on record: primary human endothelial cells (HUVEC). The procedure, abridged: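 Measured here: sulforhodamine B (0.1%) staining of TCA-fixed sub-confluent umbilical vein endothelial cultures 48 h post-dosing, absorbance 560 nm. DMSO served as negative control and baseline; both signal gain and loss were modelled.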

Assay [4] addresses Peroxisome proliferator-activated receptor gamma (Homo sapiens) (UniProt P37231). Nature of the assay: ATG_PPARg_TRANS: Attagene TRANS-FACTORIAL HepG2 Assay for human Peroxisome Proliferator-activated Receptor-gamma (PPARg) (AID 2283007). The essentials: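 After 24 h of chemical exposure, transfected HepG2 cells carrying PPARγ-Gal4 chimera reporter constructs are lysed for RNA. Reporter transcripts are measured by RT-PCR and capillary electrophoresis with fluorescent labelling, and gain of signal is fitted versus DMSO.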

For assay [5], the target named is Nuclear receptor subfamily 1 group I member 2 (Homo sapiens) (UniProt O75469). As to the kind of experiment: ATG_PXR_TRANS: Attagene TRANS-FACTORIAL HepG2 Assay for human Pregnane X Receptor (PXR) (AID 2283008). The essentials:
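Transactivation by exogenous PXR–GAL4 fusion measured as reporter transcript induction after 24 h compound treatment of transfected human HepG2 cells. Read-out via RT-PCR and capillary electrophoresis of labelled fragments, fitted upward relative to DMSO.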

Assay [6] has as its target Retinoic acid receptor RXR-alpha (Homo sapiens) (UniProt P19793). Nature of the assay: ATG_RXRa_TRANS: Attagene TRANS-FACTORIAL HepG2 Assay for human Retinoid X Receptor alpha (RXRa) (AID 2283012). The procedure, abridged:
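Chimeric NR-GAL4 trans-activation in HepG2, 24 h treatment; reporter transcripts quantified by fluorescence on capillary electrophoresis, analysed for upward change from DMSO.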

Assay [7] concerns the target human Retinoid X Receptor beta (RXRb), RXRB (gene 6257) (UniProt P28702). As to the kind of experiment: ATG_RXRb_TRANS: Attagene TRANS-FACTORIAL HepG2 Assay for human Retinoid X Receptor beta (RXRb) (AID 2283013). The procedure, abridged:
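After a 24 h incubation with test chemical, transfected HepG2 cells carrying NR-Gal4 fusions and GAL4-UAS reporter transcription units yield RNA whose reporter cDNA is FAM-labelled, HpaI-cut and sized by capillary electrophoresis; increases over DMSO are scored.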

Read-out in assay [8]: E-selectin (Homo sapiens) (UniProt P16581)
Nature of the assay: BSK_3C_Eselectin: BioMAP Diversity Plus: 3C Assay for Eselectin Biomarker Activity (AID 2283015; active = hit-call score of the fitted dose curve at least 0.9, where 1 is the maximum; inactive = score below 0.9;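 for outcome: cell surface E-selectin protein quantified by ELISA 24 h after dosing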). As to conditions: primary human endothelial cells (HUVEC); actives raise or lower the signal. The essentials:
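ELISA read-out of E-selectin on endothelial monolayers after 24 h chemical treatment. Human umbilical vein primary cells served as the system, with DMSO defining baseline activity for bidirectional fitting.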

Read-out in assay [9]: Interleukin-1 alpha (IL1a), IL1A (gene 3552)
Nature of the assay: BSK_BE3C_IL1a: BioMAP Diversity Plus: BE3C Assay for Interleukin-1 alpha (IL1a) Biomarker Activity (AID 2283016; active = hit-call score of the fitted dose curve at least 0.9, where 1 is the maximum; inactive = score below 0.9). The settings on record: primary human bronchial epithelial cells; actives raise or lower the signal. The procedure, abridged:
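Measured in human lung primary bronchial epithelial cells: IL-1a by ELISA at 24 h after dosing, with bidirectional fitting against DMSO.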

Read-out in assay [10]: Monocyte Chemoattractant Protein-1 (MCP1), CCL2 (gene 6347)
As to the kind of experiment: BSK_3C_MCP1: BioMAP Diversity Plus: 3C Assay for Monocyte Chemoattractant Protein-1 (MCP1) Biomarker Activity (AID 2283017; active = hit-call score of the fitted dose curve at least 0.9, where 1 is the maximum; inactive = score below 0.9). The settings on record: primary human endothelial cells (HUVEC); actives raise or lower the signal. The procedure, abridged:
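ELISA read-out of MCP-1 from human umbilical vein endothelial cell cultures harvested 24 h post-dosing. Gain or loss of signal was fitted relative to DMSO.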

Read-out in assay [11]: Monocyte Chemoattractant Protein-1 (MCP1), CCL2 (gene 6347)
As to the kind of experiment: BSK_4H_MCP1: BioMAP Diversity Plus: 4H Assay for Monocyte Chemoattractant Protein-1 (MCP1) Biomarker Activity (AID 2283018; active = hit-call score of the fitted dose curve at least 0.9, where 1 is the maximum; inactive = score below 0.9). The settings on record: primary human endothelial cells (HUVEC); actives raise or lower the signal. The procedure, abridged:
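Primary human umbilical vein endothelium is exposed to chemical for 24 h before MCP-1 is assayed by ELISA. Concentration-response fitted bidirectionally relative to DMSO.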

Read-out in assay [12]: Human Leukocyte Antigen - DR isotype (HLADR), HLA-DRA (gene 3122)
As to the kind of experiment: BSK_3C_HLADR: BioMAP Diversity Plus: 3C Assay for Human Leukocyte Antigen - DR isotype (HLADR) Biomarker Activity (AID 2283019; active = hit-call score of the fitted dose curve at least 0.9, where 1 is the maximum; inactive = score below 0.9;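 for outcome: ELISA of cell-surface HLA-DR on HUVEC 24 h after dosing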). As to conditions: primary human endothelial cells (HUVEC); actives raise or lower the signal. The essentials:
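ELISA readout of surface HLA-DR on human umbilical vein endothelium, taken 24 h after chemical treatment. Gain- and loss-of-signal were both fitted relative to DMSO.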

Read-out in assay [13]: Interleukin-8 (IL8), CXCL8 (gene 3576)
As to the kind of experiment: BSK_3C_IL8: BioMAP Diversity Plus: 3C Assay for Interleukin-8 (IL8) Biomarker Activity (AID 2283020; active = hit-call score of the fitted dose curve at least 0.9, where 1 is the maximum; inactive = score below 0.9). The settings on record: primary human endothelial cells (HUVEC); actives raise or lower the signal. The essentials:
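Using DMSO-treated wells as the baseline, bidirectional curve fitting was applied to ELISA-measured IL-8 from human umbilical vein endothelial cultures sampled 24 h after compound addition.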

Assay [14] addresses human Vitamin D Receptor (VDR), VDR (gene 7421) (UniProt P11473). As to the kind of experiment: ATG_VDR_TRANS: Attagene TRANS-FACTORIAL HepG2 Assay for human Vitamin D Receptor (VDR) (AID 2283022). The essentials: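 Steps: transfect HepG2 with GAL4-UAS-driven reporter constructs; dose compounds 24 h; isolate RNA, reverse-transcribe, PCR-amplify with 6-FAM-labelled primer extension and HpaI digestion; quantify fragments by capillary electrophoresis relative to DMSO.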

For assay [15], the target named is human RAR-related Orphan Receptor beta (RORb), RORB (gene 6096) (UniProt Q92753). As to the kind of experiment: ATG_RORb_TRANS: Attagene TRANS-FACTORIAL HepG2 Assay for human RAR-related Orphan Receptor beta (RORb) (AID 2283010). The essentials: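 Multiplexed transcription-factor reporter assay: HepG2 cells transiently carrying NR-Gal4/GAL4-UAS constructs, 24 h treatment, mRNA quantified by RT-PCR plus capillary electrophoresis fluorescence; activity scored as induction over DMSO.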

Assay [16] concerns the target human Thyroid Receptor alpha (THRa1), THRA (gene 7067) (UniProt P10827). Nature of the assay: ATG_THRa1_TRANS: Attagene TRANS-FACTORIAL HepG2 Assay for human Thyroid Receptor alpha (THRa1) (AID 2283014). The essentials:
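Reporter transcript induction, read by capillary electrophoresis of 6-FAM-labelled RT-PCR products, reflects activity of a transfected THRa1-Gal4 fusion in HepG2 liver cells. Cells were dosed for 24 h; activity was fitted in the positive direction against DMSO.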

For assay [17], the target named is human Retinoic Acid Receptor beta (RARb), RARB (gene 5915) (UniProt P10826). As to the kind of experiment: ATG_RARb_TRANS: Attagene TRANS-FACTORIAL HepG2 Assay for human Retinoic Acid Receptor beta (AID 2283004). The procedure, abridged:
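Transient transfection of HepG2 with multiple reporter units → chemical dosing, 24 h → total RNA isolation → RT with oligo(dT) → reporter-specific PCR, 6-FAM primer extension, HpaI digest → capillary electrophoresis. Positive direction vs DMSO control.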

In assay [18] the target is Retinoic acid receptor alpha (Homo sapiens) (UniProt P10276). Nature of the assay: ATG_RARa_TRANS: Attagene TRANS-FACTORIAL HepG2 Assay for human Retinoic Acid Receptor alpha (RARa) (AID 2283005). The essentials:
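HepG2 transiently transfected with multiplex GAL4-UAS reporter units including a human RARa–GAL4 chimera; 24 h compound exposure. Reporter mRNA quantified by RT-PCR, 6-FAM labeling and capillary electrophoresis; gain of signal versus DMSO.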

Read-out in assay [19]: Monokine induced gamma interferon (MIG), CXCL9 (gene 4283)
As to the kind of experiment: BSK_3C_MIG: BioMAP Diversity Plus: 3C Assay for Monokine induced gamma interferon (MIG) Biomarker Activity (AID 2283021; active = hit-call score of the fitted dose curve at least 0.9, where 1 is the maximum; inactive = score below 0.9). The settings on record: primary human endothelial cells (HUVEC); actives raise or lower the signal. The procedure, abridged:
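ELISA-measured MIG in dosed HUVEC 3C cultures at 24 h, analysed by bidirectional fitting with DMSO defining baseline activity.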

In assay [20] the target is human Peroxisome Proliferator-activated Receptor delta (PPARd), PPARD (gene 5467) (UniProt Q03181). As to the kind of experiment: ATG_PPARd_TRANS: Attagene TRANS-FACTORIAL HepG2 Assay for human Peroxisome Proliferator-activated Receptor delta (PPARd) (AID 2283002). The procedure, abridged:
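Fluorescence from capillary electrophoresis of labelled RT-PCR reporter fragments gives the signal; DMSO sets baseline. Cells: HepG2 transiently carrying GAL4-UAS reporter units plus chimeric nuclear receptor-Gal4 proteins, exposed to chemicals for 24 h.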

Records with an inconclusive call do not appear. Calls of active or inactive are those of the source. Rule for the calls, unless noted: active = hit-call score of the fitted dose curve at least 0.9, where 1 is the maximum; inconclusive = response in the unintended direction; inactive = score below 0.9.

Sequence of Nuclear receptor subfamily 1 group I member 2 (Homo sapiens) (O75469 whole entry, looked up, the tested form may be a part): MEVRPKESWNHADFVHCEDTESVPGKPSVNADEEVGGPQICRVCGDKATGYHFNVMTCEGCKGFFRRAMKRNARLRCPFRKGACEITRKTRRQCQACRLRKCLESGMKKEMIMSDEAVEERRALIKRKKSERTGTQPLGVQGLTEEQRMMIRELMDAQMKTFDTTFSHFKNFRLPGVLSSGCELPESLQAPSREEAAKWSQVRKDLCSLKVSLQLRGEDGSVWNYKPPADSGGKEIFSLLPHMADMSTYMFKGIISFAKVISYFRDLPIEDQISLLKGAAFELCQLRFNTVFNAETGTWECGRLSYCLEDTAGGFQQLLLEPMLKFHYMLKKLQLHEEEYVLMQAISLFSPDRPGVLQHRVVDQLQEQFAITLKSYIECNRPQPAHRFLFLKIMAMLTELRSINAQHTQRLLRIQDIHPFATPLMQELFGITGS
Sequence of Retinoic acid receptor RXR-alpha (Homo sapiens) (P19793 whole entry, looked up, the tested form may be a part): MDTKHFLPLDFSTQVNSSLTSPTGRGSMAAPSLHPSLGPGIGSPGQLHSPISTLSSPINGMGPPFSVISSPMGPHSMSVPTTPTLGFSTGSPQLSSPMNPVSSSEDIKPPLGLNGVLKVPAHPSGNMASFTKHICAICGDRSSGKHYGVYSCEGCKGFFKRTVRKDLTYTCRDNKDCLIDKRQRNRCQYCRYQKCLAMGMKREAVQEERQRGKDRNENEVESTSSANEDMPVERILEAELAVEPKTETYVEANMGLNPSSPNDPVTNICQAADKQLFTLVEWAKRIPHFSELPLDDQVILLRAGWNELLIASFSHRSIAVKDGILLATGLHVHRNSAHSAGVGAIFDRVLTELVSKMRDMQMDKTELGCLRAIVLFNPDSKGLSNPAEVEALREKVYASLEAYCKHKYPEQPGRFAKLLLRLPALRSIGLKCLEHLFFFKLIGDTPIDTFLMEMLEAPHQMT
Sequence of human Peroxisome Proliferator-activated Receptor alpha (PPARa), PPARA (gene 5465) (Q07869 whole entry, looked up, the tested form may be a part): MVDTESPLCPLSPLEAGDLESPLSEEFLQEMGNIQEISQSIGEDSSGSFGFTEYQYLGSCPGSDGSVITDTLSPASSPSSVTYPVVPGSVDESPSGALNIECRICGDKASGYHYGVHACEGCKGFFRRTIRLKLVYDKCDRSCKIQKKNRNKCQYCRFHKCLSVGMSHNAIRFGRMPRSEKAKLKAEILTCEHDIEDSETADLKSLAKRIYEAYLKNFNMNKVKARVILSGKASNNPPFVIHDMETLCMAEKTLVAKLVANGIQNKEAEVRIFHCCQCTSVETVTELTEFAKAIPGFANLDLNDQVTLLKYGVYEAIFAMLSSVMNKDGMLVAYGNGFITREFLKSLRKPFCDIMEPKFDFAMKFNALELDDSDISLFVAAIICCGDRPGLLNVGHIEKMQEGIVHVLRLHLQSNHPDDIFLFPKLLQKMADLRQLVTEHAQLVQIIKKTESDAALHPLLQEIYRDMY
Sequence of Peroxisome proliferator-activated receptor gamma (Homo sapiens) (P37231 whole entry, looked up, the tested form may be a part): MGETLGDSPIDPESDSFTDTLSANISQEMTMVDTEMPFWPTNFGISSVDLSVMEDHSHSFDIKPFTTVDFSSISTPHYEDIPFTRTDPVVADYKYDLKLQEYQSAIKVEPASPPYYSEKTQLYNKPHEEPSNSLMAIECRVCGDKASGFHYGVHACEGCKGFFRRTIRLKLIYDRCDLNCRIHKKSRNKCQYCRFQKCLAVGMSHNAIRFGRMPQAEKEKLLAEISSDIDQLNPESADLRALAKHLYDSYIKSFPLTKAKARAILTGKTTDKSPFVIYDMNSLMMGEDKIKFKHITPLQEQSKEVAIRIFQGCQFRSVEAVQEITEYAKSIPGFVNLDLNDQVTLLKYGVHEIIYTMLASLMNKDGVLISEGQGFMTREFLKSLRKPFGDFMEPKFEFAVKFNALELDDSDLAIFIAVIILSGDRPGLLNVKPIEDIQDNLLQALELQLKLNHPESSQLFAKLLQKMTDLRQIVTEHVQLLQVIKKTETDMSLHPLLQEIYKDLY
Sequence of E-selectin (Homo sapiens) (P16581 whole entry, looked up): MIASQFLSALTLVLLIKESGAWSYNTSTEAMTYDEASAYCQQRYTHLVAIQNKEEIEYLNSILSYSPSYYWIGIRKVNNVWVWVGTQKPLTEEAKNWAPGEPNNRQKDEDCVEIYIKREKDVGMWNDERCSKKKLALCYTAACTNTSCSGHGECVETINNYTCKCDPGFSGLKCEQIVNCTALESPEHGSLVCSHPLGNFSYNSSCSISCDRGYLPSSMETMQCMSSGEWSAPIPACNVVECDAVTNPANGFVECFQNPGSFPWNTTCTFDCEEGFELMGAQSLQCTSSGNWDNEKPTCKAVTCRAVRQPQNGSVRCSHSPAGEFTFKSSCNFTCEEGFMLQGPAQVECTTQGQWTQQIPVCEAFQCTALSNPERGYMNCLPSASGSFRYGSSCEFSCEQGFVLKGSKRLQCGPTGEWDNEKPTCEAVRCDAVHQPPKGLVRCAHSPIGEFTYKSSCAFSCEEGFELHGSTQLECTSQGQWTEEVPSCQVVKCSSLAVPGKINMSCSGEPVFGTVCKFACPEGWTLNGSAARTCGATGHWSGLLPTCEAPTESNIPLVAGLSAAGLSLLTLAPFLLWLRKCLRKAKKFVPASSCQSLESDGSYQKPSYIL
Sequence of human Vitamin D Receptor (VDR), VDR (gene 7421) (P11473 whole entry, looked up, the tested form may be a part): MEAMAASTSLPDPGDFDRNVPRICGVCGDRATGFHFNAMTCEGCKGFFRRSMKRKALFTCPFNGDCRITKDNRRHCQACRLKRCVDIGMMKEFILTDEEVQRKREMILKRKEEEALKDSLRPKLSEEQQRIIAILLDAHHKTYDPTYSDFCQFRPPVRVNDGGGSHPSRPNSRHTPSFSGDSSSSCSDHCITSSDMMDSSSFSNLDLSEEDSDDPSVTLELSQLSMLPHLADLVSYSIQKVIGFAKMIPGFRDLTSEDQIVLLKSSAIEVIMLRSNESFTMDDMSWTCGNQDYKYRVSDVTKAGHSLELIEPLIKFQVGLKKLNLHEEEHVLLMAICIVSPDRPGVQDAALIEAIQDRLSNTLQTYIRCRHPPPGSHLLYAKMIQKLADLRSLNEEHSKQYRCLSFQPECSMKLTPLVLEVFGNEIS
Sequence of human RAR-related Orphan Receptor beta (RORb), RORB (gene 6096) (Q92753 whole entry, looked up, the tested form may be a part): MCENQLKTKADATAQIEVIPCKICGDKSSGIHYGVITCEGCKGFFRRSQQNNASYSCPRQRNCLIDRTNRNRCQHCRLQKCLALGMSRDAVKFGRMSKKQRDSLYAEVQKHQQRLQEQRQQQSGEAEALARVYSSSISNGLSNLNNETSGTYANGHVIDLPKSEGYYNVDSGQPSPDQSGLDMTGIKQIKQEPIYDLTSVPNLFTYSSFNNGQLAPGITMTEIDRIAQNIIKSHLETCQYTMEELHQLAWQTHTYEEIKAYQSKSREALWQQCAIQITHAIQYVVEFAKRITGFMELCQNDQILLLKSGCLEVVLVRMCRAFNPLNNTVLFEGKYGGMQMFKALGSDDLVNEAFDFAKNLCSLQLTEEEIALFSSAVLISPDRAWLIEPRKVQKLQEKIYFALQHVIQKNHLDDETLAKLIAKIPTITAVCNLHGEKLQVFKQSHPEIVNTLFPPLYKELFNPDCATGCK
Sequence of human Retinoid X Receptor beta (RXRb), RXRB (gene 6257) (P28702 whole entry, looked up, the tested form may be a part): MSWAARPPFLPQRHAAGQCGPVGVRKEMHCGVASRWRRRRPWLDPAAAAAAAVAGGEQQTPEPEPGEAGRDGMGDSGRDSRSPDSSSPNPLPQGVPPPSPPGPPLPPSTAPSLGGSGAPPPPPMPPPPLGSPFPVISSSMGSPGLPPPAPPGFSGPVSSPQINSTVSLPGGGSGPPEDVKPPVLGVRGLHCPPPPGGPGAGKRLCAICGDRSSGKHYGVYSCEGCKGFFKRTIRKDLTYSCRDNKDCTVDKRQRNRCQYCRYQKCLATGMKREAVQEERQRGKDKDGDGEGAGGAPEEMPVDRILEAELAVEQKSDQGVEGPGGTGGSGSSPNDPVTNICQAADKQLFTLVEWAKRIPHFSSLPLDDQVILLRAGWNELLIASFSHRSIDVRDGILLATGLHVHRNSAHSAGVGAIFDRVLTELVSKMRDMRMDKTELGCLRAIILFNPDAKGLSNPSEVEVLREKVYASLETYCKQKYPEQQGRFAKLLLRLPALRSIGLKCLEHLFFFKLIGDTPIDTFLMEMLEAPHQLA
Sequence of Retinoic acid receptor alpha (Homo sapiens) (P10276 whole entry, looked up, the tested form may be a part): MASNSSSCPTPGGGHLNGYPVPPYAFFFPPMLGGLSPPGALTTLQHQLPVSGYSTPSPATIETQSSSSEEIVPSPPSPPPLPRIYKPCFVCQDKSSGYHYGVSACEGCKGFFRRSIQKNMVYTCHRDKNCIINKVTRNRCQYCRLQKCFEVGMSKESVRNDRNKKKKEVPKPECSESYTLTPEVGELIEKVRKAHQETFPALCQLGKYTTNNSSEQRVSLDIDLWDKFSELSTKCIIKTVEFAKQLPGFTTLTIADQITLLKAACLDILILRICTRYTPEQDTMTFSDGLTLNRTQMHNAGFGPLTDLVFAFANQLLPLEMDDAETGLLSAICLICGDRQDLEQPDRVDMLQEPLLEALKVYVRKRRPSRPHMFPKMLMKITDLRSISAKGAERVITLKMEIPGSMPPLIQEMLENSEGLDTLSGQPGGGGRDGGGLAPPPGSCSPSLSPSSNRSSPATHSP
Sequence of human Thyroid Receptor alpha (THRa1), THRA (gene 7067) (P10827 whole entry, looked up, the tested form may be a part): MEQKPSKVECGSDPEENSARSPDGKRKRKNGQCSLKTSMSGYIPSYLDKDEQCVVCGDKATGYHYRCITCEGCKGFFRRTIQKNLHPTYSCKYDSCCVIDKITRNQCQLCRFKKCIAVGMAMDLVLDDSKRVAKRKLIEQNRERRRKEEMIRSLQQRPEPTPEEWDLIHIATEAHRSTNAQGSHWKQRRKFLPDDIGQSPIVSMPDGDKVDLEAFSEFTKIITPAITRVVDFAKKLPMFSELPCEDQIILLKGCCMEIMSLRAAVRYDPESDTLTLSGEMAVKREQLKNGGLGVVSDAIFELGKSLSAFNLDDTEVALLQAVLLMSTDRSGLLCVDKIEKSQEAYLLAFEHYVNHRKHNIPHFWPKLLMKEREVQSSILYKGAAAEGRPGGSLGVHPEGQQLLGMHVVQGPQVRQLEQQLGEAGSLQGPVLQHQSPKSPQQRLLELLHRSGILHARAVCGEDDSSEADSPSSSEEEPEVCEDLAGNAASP

Regarding `Cc1cn([C@H]2C[C@H](N=[N+]=[N-])[C@@H](CO)O2)c(=O)[nH]c1=O`, the molecule was classed as inactive in assay [1], in assay [2], in [3], in assay [4], in [5] and in assay [6]. Besides, the outcome in assay [7], in assay [8], in [9], in [10], in [11] and in assay [12] was inactive. Moreover, the outcome in [13] and in assay [14] was inactive.

On to `O=CCCCC=O`, for which the result in assay [1], in assay [2], in [4], in [5], in assay [15] and in assay [6] was inactive. Further, the call in assay [7], in [10], in assay [11], in assay [13] and in assay [14] was inactive. Moreover, the AC50 in assay [3] was 25.1 µM (active); in assay [8], 33.7 µM (active); in assay [9] it was 33.2 µM (active); in [12] it was 29.5 µM (active).

As for `Cc1occc1C(=O)Nc1ccc(C(=O)N2CCC(F)(F)/C(=C\C(=O)N3CCC(N4CCCCC4)CC3)c3ccccc32)cc1`, the half-maximal activity concentration (AC50) was 53 µM (active) in [1]; 59.6 µM (active) in assay [4]; 25.5 µM (active) in [5]; 55.2 µM (active) in assay [7]; 53.8 µM (active) in assay [16]. The outcome in [2], in [3], in [8], in assay [9], in [10] and in assay [11] was inactive. In addition, the outcome in assay [12] and in assay [14] was inactive.

As for `CCCCCCCCCCCCO`, the molecule was classed as inactive in assay [1], in [17], in assay [18], in assay [5], in [15] and in assay [6]. In addition, the molecule was classed as inactive in assay [7] and in assay [16]. The AC50 in assay [2] is 36.2 µM (active); in assay [3], 30.2 µM (active); in assay [8] it was 31 µM (active); in assay [9], 19.8 µM (active); in [10], 31 µM (active); in assay [11] it was 31.9 µM (active). The AC50 in assay [12] is 31.3 µM (active).

As to `OC12N=C(c3ccccc3)SC1Cc1cc(Cl)ccc12` (stereo unspecified), the molecule was classed as inactive in assay [1], in assay [2], in [15], in [6], in [7] and in assay [8]. The outcome in assay [9], in [10], in assay [11], in assay [19] and in [14] was inactive. For the same molecule, the AC50 in assay [3] was 31.5 µM (active); in assay [4], 0.03 µM (active); in assay [5], 2.41 µM (active); in [12], 33.8 µM (active).

Consider `Oc1ccc2ccccc2c1`, for which the molecule was called inactive in assay [1], in assay [2], in assay [4], in [5], in assay [15] and in assay [6]. The result in assay [7], in [8], in assay [9], in assay [10], in [11] and in assay [12] was inactive. Also, the outcome in [13], in [19] and in assay [14] was inactive. Also, the AC50 in [3] was 10.7 µM (active).

With `Cc1c2ccccc2c(C)c2c1ccc1ccccc12`, the AC50 was 148 µM (active) in [1]; 100 µM (active) in assay [20]; 10.4 µM (active) in assay [3]; 24.1 µM (active) in [4]; 2.57 µM (active) in assay [5]; 15 µM (active) in assay [7]. The AC50 in [10] is 5.5 µM (active); in [11], 13 µM (active); in assay [12], 14.3 µM (active). In addition, the result in [2], in [18], in assay [8] and in [9] was inactive.
